Assay results published in paper PMC6919601, “Identification of Plasmodium dipeptidyl aminopeptidase allosteric inhibitors by high throughput screening” (PLoS ONE, 2019).
In all, about 110,000 compounds went through this assay and about 230 (0.21%) showed an effect of 50% or more. The list comes from a sample in which strong results are over-represented; it also holds similar structures and randomly drawn compounds.

Biological target: DPAP1 (Plasmodium falciparum, UniProt Q8IIJ9)
Assay: primary screen, percent inhibition; read by cleavage of a fluorogenic dipeptide substrate; higher = more effect of the substance
Parameters: species or system P. falciparum D10 trophozoite lysates; single well
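Note: 30 min substrate incubation versus DMSO and 10 µM JCP410 controls.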

Chain of DPAP1 (Q8IIJ9 whole entry, looked up): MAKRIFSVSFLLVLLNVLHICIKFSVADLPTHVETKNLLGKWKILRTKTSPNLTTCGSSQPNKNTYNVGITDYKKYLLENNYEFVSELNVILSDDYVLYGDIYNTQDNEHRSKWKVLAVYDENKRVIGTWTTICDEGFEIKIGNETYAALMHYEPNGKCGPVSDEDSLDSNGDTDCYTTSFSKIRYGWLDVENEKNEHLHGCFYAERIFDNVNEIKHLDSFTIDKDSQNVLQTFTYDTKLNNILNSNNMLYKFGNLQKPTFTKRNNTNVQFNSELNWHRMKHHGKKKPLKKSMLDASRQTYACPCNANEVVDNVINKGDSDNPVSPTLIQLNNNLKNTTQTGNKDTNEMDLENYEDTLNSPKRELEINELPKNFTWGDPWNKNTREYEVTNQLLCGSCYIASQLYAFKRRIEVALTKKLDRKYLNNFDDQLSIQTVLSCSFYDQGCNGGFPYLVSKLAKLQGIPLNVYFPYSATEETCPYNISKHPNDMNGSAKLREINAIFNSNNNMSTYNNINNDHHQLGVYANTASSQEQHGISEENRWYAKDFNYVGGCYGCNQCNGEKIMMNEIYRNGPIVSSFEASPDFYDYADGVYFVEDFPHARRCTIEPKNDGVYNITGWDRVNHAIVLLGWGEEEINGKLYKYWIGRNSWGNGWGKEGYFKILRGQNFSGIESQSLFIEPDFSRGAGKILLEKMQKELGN

Row | SMILES | % Inhibition @ 10 uM
1 | COc1ccc(-n2c(=S)[nH]c3sc4c(c3c2=O)CCCCC4)cc1 | 12.4%
2 | N#Cc1c(-c2ccccc2)cc(C(F)(F)F)nc1S | 76.9%
3 | Cc1ccc(OC(C)C(=O)N(Cc2ccccc2)C2CCS(=O)(=O)C2)cc1C (centres unmarked) | 0.561%
4 | COC(=O)c1cc(OC)c(S(=O)(=O)NCc2ccccc2)cc1OC | -2.28%
5 | N=c1n(CCOc2ccccc2)c2ccccc2n1CCN1CCOCC1 | -6.25%
6 | N#CC1=C2SCN(Cc3ccccc3)CN2C(=O)CC1c1cccs1 (centres unmarked) | 40.5%
7 | C=CCSc1nnc(NC(=O)Cc2coc3ccc(C)cc23)s1 | 1%
8 | CCc1nnc(NC(=O)CSc2nc(-c3cccs3)cc(C(F)(F)F)c2C#N)s1 | 9.42%
9 | CC1C(C#N)=C(SCc2ccccc2)N=C2CC(C)(C)CC(O)=C21 (centres unmarked) | 55.4%
10 | CC(C)CCN1CSC2=C(C#N)C(c3ccc(Cl)cc3)CC(=O)N2C1 (centres unmarked) | 54.6%
11 | CCc1nc(N)c(C#N)c(-c2ccc(Br)s2)c1C | -3.13%
12 | CCOC(=O)C1=C(CN2CCN(C)CC2)NC(=O)NC1c1cccc(OC)c1OC (centres unmarked) | 3.75%
13 | N#CCNC(=O)[C@H](CC1CCCCC1)NC(=O)c1sccc1Br | 1.35%
14 | CCOC(=O)c1cc(C)n(CC2CCC(C(=O)Nc3cccc(C)n3)CC2)c1C (centres unmarked) | -0.943%
15 | Cc1oc2ncnc(N3CCOCC3)c2c1C(=O)N(C)Cc1ccco1 | 4.76%
16 | CCS(=O)CCSc1nc(-c2cccs2)cc(-c2ccccc2)c1C#N (centres unmarked) | 7.76%
17 | CCSc1nc(=O)n(-c2ccccc2)c(C)c1C(C)=O | -5.51%
18 | O=C(c1ccc(Cl)cc1)N1CCN(CCN2C(=O)c3cccc4cccc(c34)C2=O)CC1 | -5.31%
19 | CN(C)CC1CSCCC1(O)c1cccc(Cl)c1 (centres unmarked) | -4.54%
20 | Cc1ccc(-c2csc(C3C(N)=NC(S)=C(C#N)C34CCCCC4)n2)cc1 (centres unmarked) | 89.8%
21 | COC(=O)Nc1ccc(S(=O)(=O)N2CCN(c3ccccc3OC)CC2)cc1 | -5.13%
22 | COc1ccc(CC(=O)Nc2sc3c(c2C(N)=O)CCCCC3)cc1OC | 57%
23 | CC1(C)CC(=O)C2=C(C1)N1C(=C(C#N)C2c2cccnc2)N=C(N)c2c1sc1c2CCCCC1 (centres unmarked) | -2.39%
24 | COc1ccc(-n2cc(-c3ccc(C)cc3)nc2SCC(=O)NCC2CCCO2)cc1 (centres unmarked) | 4.33%
25 | CCn1c2ccc(OC)cc2c2nc3ccccc3nc21 | -3.13%
26 | COc1cc(C2C(C#N)=C(N)OC3=C2C(=O)CCC3)cc(OC)c1OC (centres unmarked) | 0.687%

Row | SMILES | % Inhibition @ 10 uM
27 | COc1ccc(C2N=C(NO)c3ccccc3N2)cc1 (centres unmarked) | -0.424%
28 | CN(C)CC1CSCCC1(O)c1ccccc1 (centres unmarked) | 85.1%
29 | CCOc1ccc(C2c3c(oc4ccccc4c3=O)C(=O)N2c2nc(C)c(C(=O)OC)s2)cc1 (centres unmarked) | 70.8%
30 | Cc1cc(Br)ccc1OCC(=O)O/N=C(\N)c1cccnc1 | -6.94%
31 | C=CCOc1ccc(C2c3c(oc4ccccc4c3=O)C(=O)N2c2nc(C)c(C(=O)OC)s2)cc1 (centres unmarked) | 3.12%
32 | Cc1ccc(C(=O)NCc2nnc(SCC(=O)Nc3nccs3)n2-c2ccccc2)cc1C | -4.97%
33 | Cc1ccc(C2C(C#N)=C(N)SC(N)=C2C#N)o1 | 47.9%
34 | COc1cc2c(cc1OC)C(C(=O)N1CCC(C)CC1)C(c1cccnc1)N(C)C2=O (centres unmarked) | 1.83%
35 | O=C(c1ccccn1)c1conc1C(=O)c1cccs1 | 1.82%
36 | O=C(Nc1ccc(Br)cn1)c1cc2n(n1)C(C(F)(F)F)CC(c1ccccc1)N2 (centres unmarked) | 50.4%
37 | Cc1cc(C(F)(F)F)nn1CC(=O)Nc1sc2c(c1C(N)=O)CCCCC2 | 54.5%
38 | Cc1cc2c(c(S)n1)C(=O)O/C2=C\c1ccco1 | 67.6%
39 | NC(=O)c1ccc(-n2nnnc2SCc2ccc(C(=O)O)cc2)cc1 | 3.05%
40 | COc1ccc(Cl)cc1C(=O)Nc1ccc(Br)c(C)n1 | 70.4%
41 | CCOC(=O)C1=C(O)/C(=C\c2cc(C)n(-c3ccccc3C(=O)OC)c2C)N=C1C | 3.47%
42 | CCOc1ccc(S(=O)(=O)N2CCSC2c2ccc(OC)c(OC)c2)cc1 (centres unmarked) | 25.4%
43 | Cc1ccc(C(C)C)c(OCC(O)CN2CC(C)OC(C)C2)c1 (centres unmarked) | -1.15%
44 | N#CC1=C2SCN(Cc3ccco3)CN2C(=O)CC1c1cccc(OCc2ccccc2)c1 (centres unmarked) | 66.7%
45 | COc1cc(C2CC(=O)N3CN(C)CSC3=C2C#N)cc(OC)c1OC (centres unmarked) | 3.77%
46 | COc1cc(-c2nnc3sc(/C=C/c4ccccc4)nn23)cc(OC)c1OC | 59.6%
47 | CCOc1cc(CN2CCSCC2)ccc1O | 96.4%
48 | N#CCCN1CCN(C2=NC(=O)/C(=C\c3ccc(-c4ccc(Cl)cc4)o3)S2)CC1 | -2.8%
49 | Cc1cc(-c2ccc([N+](=O)[O-])cc2)nc2ccc3ccccc3c12 | -0.239%
50 | COc1ccc(Br)cc1CNC(=O)c1ccc2c(c1)ncn2C1CCCC1 | 3.66%
51 | CCOC(=O)c1sc(-c2ccccc2)nc1-c1ccc([N+](=O)[O-])cc1 | 2.86%
52 | CSc1nc2n(n1)C(c1ccc(F)c(Br)c1)C1=C(O)CC(C)(C)CC1=N2 (centres unmarked) | -1.62%

Row | SMILES | % Inhibition @ 10 uM
53 | COc1ccc2nc3sc(C(=O)NCCC(C)C)cc3cc2c1 | -5.98%
54 | CC(=O)NCCSc1nc(-c2cccs2)cc(-c2ccc(F)cc2)c1C#N | 5.65%
55 | COCCNC(=O)CSc1[nH]c(-c2cccc(OC)c2)nc1-c1ccccc1 | 0.163%
56 | CC(=O)Nc1ccc(Oc2cccc(Oc3ccc(NC(C)=O)cc3)c2)cc1 | -6.02%
57 | COc1ccc(Br)cc1C1CC(=O)N2CN(C)CSC2=C1C#N (centres unmarked) | 58.8%
58 | CCn1cc(C(=O)Nc2ccccc2C(C)C)cn1 | 6.1%
59 | CC(=O)c1cccc(NC(=O)c2ccc(N(C)S(=O)(=O)c3ccc(C)cc3)cc2)c1 | 5.24%
60 | Cc1ccc(-c2cc(C(=O)N3CCN(C(=O)c4ccco4)CC3)[nH]n2)c(C)c1 | 2.62%
61 | O=C(Nc1cccc(Cl)c1)N1CCC(Cc2ccccc2)CC1 | 0.727%
62 | CC(=O)c1c(S)nc(-c2ccccc2)nc1N1CCN(Cc2ccccc2)CC1 | 29.2%
63 | CCCCNC(=O)c1cc(-c2ccc(F)cc2)on1 | 4.5%
64 | CNC(=S)N(CCc1c(C)[nH]c2ccc(Cl)cc12)Cc1ccccn1 | -4.14%
65 | CCN(CC)C(=O)CSc1nc2c(c(C(F)(F)F)c1C#N)CCC2 | 5.64%
66 | COc1cccc(C2=NS(=O)(=O)N(C)C(C(=O)N3CCCC3)=C2)c1 | 3.92%
67 | Fc1ccccc1-n1cc(-c2ccccc2)nc1S | 45.3%
68 | COCCNc1nc2c(S(=O)(=O)c3ccccc3)nnn2c2ccsc12 | -0.256%
69 | CSc1nc(C)cc(C(F)(F)F)c1C#N | 4.97%
70 | CC(=O)c1ccc(OCCOc2ccc(C(C)=O)cc2)cc1 | -6.82%
71 | Cc1ccc(C)n1-c1nnc(N2CCC(C(=O)NCCc3ccc(Cl)cc3)CC2)s1 | -4.04%
72 | NC(=O)c1c(NC(=O)COc2ccc(Cl)cc2)sc2c1CCCCCC2 | -4.33%
73 | CCC(Oc1ccccc1)C(=O)Nc1ncccc1Cl (centres unmarked) | -3.75%
74 | COC(=O)c1sccc1-n1c(S)c(C#N)c(N)c(C#N)c1=N | -2.21%
75 | CCc1ccc(NC(=O)C2CCN(S(=O)(=O)c3cc(Cl)ccc3Cl)CC2)cc1 | -4.06%
76 | COc1cccc(CN(C(=O)c2cc3ccccc3oc2=O)C2CCS(=O)(=O)C2)c1 (centres unmarked) | 0.366%
77 | O=C(NCCc1c[nH]c2ccccc12)c1noc2c1COc1ccccc1-2 | 91.5%
78 | COCCN1C(=O)/C(=C/c2cccc(C)c2)S/C1=N\c1ccccc1 | 64.4%

Row | SMILES | % Inhibition @ 10 uM
79 | Cc1ccc(C2C(C#N)=C(N)SC(N)=C2C#N)s1 | 55.8%
80 | COc1ccc2cc3cc(C(=O)N(C)Cc4ccccc4)sc3nc2c1 | 0.402%
81 | CC1CCN(C(=O)CCN2C(=O)c3ccccc3C2=O)CC1 | 2.06%
82 | Cc1cccc(NC(=O)C2CC3CCC2C3)n1 (centres unmarked) | -2.66%
83 | COc1ccc2nc3sc(C(=O)N4CCN(C)CC4)cc3cc2c1 | -5.06%
84 | Cc1sc2ncn(CC(=O)NC3CCCC(C)C3C)c(=O)c2c1S(=O)(=O)N1CCC(C)CC1 (centres unmarked) | -4.67%
85 | CCCCSCCCNC(=O)C1CCC(CNS(=O)(=O)c2ccc(C)cc2)CC1 (centres unmarked) | 5.47%
86 | O=C1/C(=C/c2ccc3nccnc3c2)CC/C1=C\c1ccc2nccnc2c1 | -0.503%
87 | CC(C)C(NS(=O)(=O)c1cccs1)C(=O)NCc1ccccc1Cl (centres unmarked) | -4.07%
88 | CCn1cc(CNC(=O)c2cc(-c3ccccc3OC)nc3ccccc23)cn1 | -10.2%
89 | CCCCCCc1cc2cc(-c3csc(N)n3)c(=O)oc2cc1O | 1.12%
90 | CCc1cccc(C)c1NC(=O)c1cc(OC)cc(OC)c1 | 15.2%
91 | Cc1cc(C)c2c(=O)n(CC(=O)NCc3ccc4c(c3)OCO4)sc2n1 | 12%
92 | COc1ccccc1CNC(=O)Nc1noc2c1COc1ccccc1-2 | -0.539%
93 | Oc1c2nc(S)nc-2cnn1-c1ccccc1 | 87.4%
94 | Cc1ccc(C2CC(=O)N3CN(CCC(C)C)CSC3=C2C#N)cc1 (centres unmarked) | 43.8%
95 | Cc1ccc2c(c1)-c1onc(C(=O)NCCN(C)C)c1CO2 | -4.37%
96 | Cc1nc2c(nc(C)n2-c2ccccc2)s1 | 2.92%
97 | COc1cc(CN2CCN(c3cccc(C)c3C)CC2)cc(OC)c1 | 55.4%
98 | CCc1nc2ccccc2c(NC(=O)CN2CCCC2)c1C | -4.96%
99 | N#Cc1c(C(F)(F)F)cc(-c2cccs2)nc1SCC(=O)N1CCCCC1 | 87%
100 | C=C(C)Cn1c(=S)[nH]c2sc3c(c2c1=O)CCCC3 | 57.3%
101 | Cc1ccc(-c2nc(CSCC(=O)Nc3cc(C)on3)c(C)o2)cc1 | -2.14%
102 | Cc1ccc(S(=O)(=O)NC(CC(=O)O)c2cccs2)cc1 (centres unmarked) | 3.64%
103 | CCCCNC(=O)c1cn(C)c(=O)c2cc(OC)c(OC)cc12 | -5.67%
104 | Cc1nc(NC(=O)c2cc(Cl)ccc2Cl)ccc1Br | 0.755%
